This is a sample that favours compounds with a hit; in the whole collection about 4.7% have one here.
D1 PAM = human D1 dopamine receptor positive modulation; P21728; HEK293 TREx D1 cells, calcium flux, dopamine EC20 potentiation; potentiation, % at 10 µM; 360,000 compounds, 0.036% hits; in the data active = potentiation above about 30%; also: 0% is about no effect
D1 antag = human D1 dopamine receptor antagonism; activity change, negative = inhibition, % at 10 µM; P21728; HEK293 TREx D1 cells, calcium flux, dopamine EC80; hits give low values; 360,000 compounds, 3.2% hits; AID 504652; in the data active = activity change below about -30%; also: % is scaled to controls: 0 for no effect and ±100 for the full control effect
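Allosteric or orthosteric antagonism assessed as attenuation of the calcium response to EC80 dopamine, added 180 s after compound, in induced HEK293 Trex D1 cells loaded with no-wash calcium dye.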
D1 ag = activates the human D1 dopamine receptor | P21728 | HEK293 T-REx D1 cells, calcium flux, agonist mode | activation, % at 2 µM | 360,000 compounds, 1% hits | AID 504660; also: 0% is about no effect
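Tetracycline-induced HEK293 TREx D1 cells, force-coupled to calcium signalling, were dye-loaded with a no-wash calcium kit. Compound was pin-added after a 10 s baseline. Fluorescence was read kinetically at 1 cycle/s for 180 s, with calcium rises flagged as agonism.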
TRHR PAM = allosteric enhancers of human TRH receptor | TRHR cells, fluo-8 calcium fluorescence, EC20 TRH enhancement | P34981 | enhancement, % at 2 µM | 360,000 compounds, 0.66% hits; in the data active = enhancement above about 30%; also: 0% is about no effect
Target sequence (P34981 whole entry, looked up): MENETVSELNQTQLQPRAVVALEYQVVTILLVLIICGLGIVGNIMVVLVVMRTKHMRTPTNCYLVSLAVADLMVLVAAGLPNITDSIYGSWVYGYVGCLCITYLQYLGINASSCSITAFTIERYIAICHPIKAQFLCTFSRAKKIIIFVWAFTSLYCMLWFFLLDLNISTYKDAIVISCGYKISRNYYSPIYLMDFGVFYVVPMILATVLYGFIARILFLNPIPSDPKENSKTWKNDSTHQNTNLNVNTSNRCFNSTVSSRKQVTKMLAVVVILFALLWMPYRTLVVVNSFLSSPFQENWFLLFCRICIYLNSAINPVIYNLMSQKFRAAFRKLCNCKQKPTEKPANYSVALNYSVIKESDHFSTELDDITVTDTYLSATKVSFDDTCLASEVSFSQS
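Enhancer read-out: after compound pinning and an initial kinetic agonist-mode read, an EC20 of TRH (10 nM final) was injected and fluo-8 calcium signal (Ex 480/Em 530) followed at 1 s/cycle for 100 cycles in TRHR-expressing cells.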
TRHR ag = activates the human TRH receptor | P34981 | TRHR cells, calcium flux fluo-8, FDSS agonist mode | activation, % at 2 µM | 360,000 compounds, 0.18% hits; also: 0% is about no effect
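Fluo-8-loaded TRHR cells; 10 s baseline, compound added, kinetic Ca2+ fluorescence read 1/s, agonist mode.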
Active calls of the source: *; . = no result shown. Rule as the data show it, unless noted: active = activation above about 30%; inactive = the rest.

SMILES	D1 PAM	D1 antag	D1 ag	TRHR PAM	TRHR ag
CCOc1ccc(CNC(=O)c2cccc(NC(=O)C3=C(C)OCCS3)c2)cc1	3	-7	6	4	1
COc1cccc(-c2csc3ncnc(Sc4nnnn4C)c23)c1	-1	3	5	6	0
CC(=O)Nc1ccc(Nc2nc(C)c([N+](=O)[O-])c(N(C)c3ccccc3)n2)cc1	-11	-32*	6	6	0
CCOC(=O)N1CCN(C(=O)CCn2c(=S)[nH]c3ccsc3c2=O)CC1	-4	-49*	-1	39*	-1
Cc1ccc(C)c(NC(=S)NCc2ccccc2)c1	-8	-36*	2	-10	-1
Cc1cccc(-n2ncc3c(NCCCN4CCCC4=O)ncnc32)c1	-2	4	9	6	0
O=C(CSc1nccc(-c2cccs2)n1)Nc1cccc(Cl)c1	-2	-6	6	-4	0
O=C(Nc1ccc2cn[nH]c2c1)c1c(Cl)cccc1Cl	0	2	0	4	0
Cc1c(C(=O)OCC(=O)N(C)c2ccccc2)oc2ccccc12	3	11	2	6	0
COc1ccc(N2CCN(C(=O)CCC(=O)N3CC(C)Oc4ccc(C)cc43)CC2)cc1 (stereo not given)	-8	-21	1	4	-1
COc1ccc(-c2noc(CCC(=O)NCCN3CCN(c4ccccc4F)CC3)n2)cc1	-7	-5	9	-2	-1
O=C(c1cccc(F)c1)N1CCCN(C(=O)c2cccc(F)c2)CC1	-5	-81*	1	6	0
O=C(Cn1nc(-c2ccccc2)ccc1=O)NCc1ccc2c(c1)OCO2	33*	-5	-1	14	-1
CCc1ccc(N(C(=O)c2csnn2)C(C(=O)NC(C)(C)CC)c2ccccn2)cc1 (stereo not given)	-5	-66*	1	-8	-1
COc1cccc(NC(=O)CN(C)C(=O)/C=C/c2ccc3ccccc3n2)c1	3	-46*	-1	-4	0
COc1cccc(C(=O)NCC(=O)OCc2cc(=O)n3nc(C)sc3n2)c1	-3	-2	4	6	-1
CCC/C(O)=C1\C(=O)CC(C)(C)CC1=Nc1ccc(OC)cc1	51*	-6	1	25	-1
CNC(=O)c1c(NC(=O)CCS(=O)(=O)c2ccc(C)cc2)sc2c1CCN(C(=O)OC)C2	-2	9	0	1	0
Cc1c(CCOC(=O)C23CC4CC(CC(C4)C2)C3)sc[n+]1CC#N	-4	0	5	41*	0
CCCCCOc1c(Cl)cc(C(=O)N(Cc2ccc(C)o2)C2CCS(=O)(=O)C2)cc1Cl (stereo not given)	-2	14	30*	27	-2
CCOC(=O)C1CCN(S(=O)(=O)c2ccc(C)c(C)c2)CC1	2	-5	1	32*	0
Cc1cc(SC(C)C(=O)Nc2c(C)n(C)n(-c3ccccc3)c2=O)nc2ccccc12 (stereo not given)	-3	-32*	0	-3	-1
COc1cc(/C=C2\C(C)=C(C#N)c3nc(N)c(C#N)c(C)c32)ccc1OCC(=O)O	-4	-57*	4	-7	2
O=C(NCCCNc1ccc(C(F)(F)F)cc1[N+](=O)[O-])c1cc(F)c(F)cc1Cl	-5	-43*	16	-1	1
COc1cccc(C(=O)N(Cc2sccc2C)C2CCS(=O)(=O)C2)c1 (stereo not given)	-1	2	-2	-2	-1
SMILES	D1 PAM	D1 antag	D1 ag	TRHR PAM	TRHR ag
Cc1cccc(-c2nc(CN3CCN(Cc4cccc(F)c4)CC3)c(C)o2)c1	-5	1	2	31*	0
COc1ccc(CNCCC(c2ccccc2)c2ccc3c(c2)OCO3)cc1 (stereo not given)	3	-16	133*	-1	3
CC(=O)c1ccc(Nc2nc(N3CCOCC3)nc(N3CCOCC3)n2)cc1	5	12	0	40*	0
O=C(c1n[nH]c(=O)c2ccccc12)N1CCN(Cc2ccc3c(c2)OCO3)CC1	-2	19	5	11	1
CC1=C(C(=O)Nc2ccccc2)C(C(C)C)n2nc(SCc3ccccc3C)nc2N1 (stereo not given)	2	-9	3	-3	0
COc1ccc(-c2cn3c(n2)sc2cc(C(=O)NCCCc4ccccc4)ccc23)cc1	-3	-1	-1	5	0
COc1ccc(C2=NN(c3ccc(C=O)cc3)C(c3ccccc3)C2)cc1 (stereo not given)	-15	3	7	-2	1
COc1ccc(NC(=S)N(CCc2ccc(OC)c(OC)c2)Cc2ccccn2)cc1	1	-6	2	-18	0
COc1ccc(-c2cc(=O)c3cc(OCC(=O)OC(C)C)ccc3o2)cc1	-1	-60*	19	1	-2
O=C(NNC(=O)c1cc(-c2cccc(Br)c2)nc2ccccc12)c1csc(N2CCOCC2)n1	-4	-84*	2	-1	0
CCOc1ccc(NC(=O)CN(C)C(=O)c2ccc(=O)[nH]c2)cc1OCC	-21	-77*	1	2	1
Cc1ccc(NC(=O)C(=O)NCCN2CCN(C(=S)Nc3ccccc3)CC2)cc1	-3	-34*	4	0	-1
Cc1cc(Br)ccc1NC(=O)CN(C)C(=O)C1CSC2(C)CCC(=O)N12 (stereo not given)	.	-33*	2	-5	0
Cc1ccc(/C=N/NC(=O)Cn2cnc3ccccc32)cc1	-8	-43*	4	-2	0
CCN1/C(=C\C=C(C(C)=O)C(C)=O)Sc2ccccc21	-4	12	80*	-4	12
CC(C)Oc1cccc(C(=O)NC(=S)Nc2ccccc2)c1	-4	-35*	5	-6	-2
O=C(O)c1cccc(-c2ccc(/C=N/Nc3ccc([N+](=O)[O-])cc3)o2)c1	3	4	103*	14	70*
COc1cc2cc(CNc3ccc(C)cc3)c(=O)n(CC(=O)Nc3ccc(C(C)C)cc3)c2cc1OC	1	10	-2	-1	-1
O=C(CCc1ccccc1)NC(=S)Nc1ccccc1[N+](=O)[O-]	-1	-34*	-1	-3	0
O=C(Nc1ccc2c(c1)OCO2)Nc1ccc2c(c1)OCO2	4	2	10	10	0
CCN1CCN(c2ncc3c(n2)CCN(Cc2ccc(OC(C)C)cc2)C3)CC1	-1	-40*	1	-2	0
CCC1(CC)NC(=O)N(CC(=O)NC(=O)NCc2ccccc2)C1=O	-1	11	1	3	0
COc1ccc(-c2cc(C(C)=O)c(C)n2CCC(=O)Nc2ccc(C)cc2Cl)cc1	-4	26	0	2	-1
Fc1cccc(Nc2cc(-n3cccn3)ncn2)c1	-6	-45*	4	-2	0
Cc1ccc2nc(N/C(=N/S(=O)(=O)c3ccc(F)cc3F)c3ccccc3)sc2c1	1	3	13	3	-1
